The nature of experiment [1]: antimalarial activity against Dd2 strain (AID 2302;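 active = growth inhibition above 50% at the single 2 µM test dose, taken to imply half-maximal potency below 2 µM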;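 note: 0% = DMSO untreated growth and 100% = chloroquine plus artemisinin killed control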). The note with it: P. falciparum Dd2 in RBCs, LDH growth readout, 72 h; at 2 µM; hits give high values.
Experiment [2] can be described thus: human hepatoma cell viability loss – ATP luminescence, cytotoxicity control for P. falciparum antimalarial project, primary screen (AID 2303;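 active = inhibition above 50%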;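 note: 0% = DMSO wells and 100% = digitonin-killed cells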). The note with it: HepG2 viability, 24-48 h, at 10 µM, hits give high values.
Experiment [3] has as its target L-lactate dehydrogenase (Plasmodium falciparum (isolate CDC / Honduras)) (UniProt Q27743). Nature of the experiment: PfLDH activity inhibition – cell lysate, 3D7 strain, counter-screen for P. falciparum growth inhibition project (AID 2304).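 Note: 0% = vehicle and 100% = reference inhibitor.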 The note with it: P. falciparum 3D7 crude extract, LDH APAD/NBT absorbance; at 2 µM; hits give high values. A general note: A counterscreen serves to expose hits that act by an unwanted route or on another target.

Experiment [4] in a line: inhibition of 3D7 malaria parasite growth – strain 3D7 (AID 2306).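 Note: 0% = DMSO wells and 100% = chloroquine plus artemisinin control wells.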 The note with it: P. falciparum 3D7 erythrocytic growth, LDH absorbance, 72 h; at 2 µM; hits give high values.
Experiment [5] concerns the target Calcium-dependent protein kinase 1 (Plasmodium falciparum (isolate 3D7)) (UniProt P62344). Nature of the experiment: PfCDPK1 kinase inhibitors, biochemical, TCAMS library (AID 1159585; cut-off not given, nearly all actives have IC50 up to about 0.98 µM;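 note: inhibitors leave more ATP so luminescence rises with inhibition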). The note with it: recombinant PfCDPK1, Kinase-Glo ATP depletion luminescence. (In Kinase-Glo more light means more ATP remaining.)
Experiment [6] concerns the target Plasmodium falciparum protein kinase 6 (PK6, PF3D7_1337100) (UniProt Q8IDW1). Kind of experiment: PfPK6 kinase inhibitors, biochemical, TCAMS library (AID 1159586). The note with it: recombinant PfPK6, Kinase-Glo ATP depletion luminescence.
For experiment [7], the target named is Protein kinase 7 (PK7), Plasmodium falciparum 3D7 (PF3D7_0213400) (UniProt Q7YTF7). Nature of the experiment: inhibition of Plasmodium PK7 catalytic activity – biochemical, TCAMS antimalarial set, Kinase-Glo luminescence (AID 1159587). The note with it: recombinant PfPK7, Kinase-Glo ATP depletion luminescence.
Experiment [8] addresses Calcium-dependent protein kinase 4 (Plasmodium falciparum (isolate 3D7)) (UniProt Q8IBS5). Kind of experiment: PfCDPK4 kinase inhibitors, biochemical, TCAMS library (AID 1159588; cut-off not given, nearly all actives have IC50 up to about 0.91 µM). The note with it: recombinant PfCDPK4, Kinase-Glo ATP depletion luminescence.

Molecules are shown by their SMILES. Unmarked numbers belong to inactive results. For some assays here: Entries with a potency or affinity are not part of this list. The source made the active and inactive calls. Unless noted, the rule behind the calls is not given here.

Calcium-dependent protein kinase 4 (Plasmodium falciparum (isolate 3D7)), sequence (Q8IBS5 whole entry, looked up): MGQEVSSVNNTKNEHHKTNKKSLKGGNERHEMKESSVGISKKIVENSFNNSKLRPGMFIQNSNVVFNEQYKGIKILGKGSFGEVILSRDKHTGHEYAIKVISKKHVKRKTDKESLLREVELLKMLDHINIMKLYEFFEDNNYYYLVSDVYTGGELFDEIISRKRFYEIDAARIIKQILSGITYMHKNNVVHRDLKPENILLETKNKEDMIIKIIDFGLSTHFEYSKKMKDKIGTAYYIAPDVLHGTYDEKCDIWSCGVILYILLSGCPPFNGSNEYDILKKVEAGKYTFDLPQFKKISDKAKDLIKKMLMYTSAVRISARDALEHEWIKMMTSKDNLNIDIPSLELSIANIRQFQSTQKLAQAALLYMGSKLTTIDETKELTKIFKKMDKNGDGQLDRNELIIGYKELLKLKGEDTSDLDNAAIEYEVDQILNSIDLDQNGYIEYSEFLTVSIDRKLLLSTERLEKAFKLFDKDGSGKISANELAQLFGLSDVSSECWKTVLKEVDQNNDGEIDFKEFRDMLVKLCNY
Protein kinase 7 (PK7), Plasmodium falciparum 3D7 (PF3D7_0213400), sequence (Q7YTF7 1-343): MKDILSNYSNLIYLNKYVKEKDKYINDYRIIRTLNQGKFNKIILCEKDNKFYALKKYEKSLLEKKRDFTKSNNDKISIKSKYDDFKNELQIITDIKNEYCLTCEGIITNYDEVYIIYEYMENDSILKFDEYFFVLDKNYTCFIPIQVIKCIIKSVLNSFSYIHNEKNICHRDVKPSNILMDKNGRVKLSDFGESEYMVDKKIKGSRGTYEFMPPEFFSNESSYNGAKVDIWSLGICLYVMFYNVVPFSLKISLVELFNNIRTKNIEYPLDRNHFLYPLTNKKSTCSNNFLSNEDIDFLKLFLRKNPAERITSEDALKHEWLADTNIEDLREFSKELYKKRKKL
L-lactate dehydrogenase (Plasmodium falciparum (isolate CDC / Honduras)), sequence (Q27743 whole entry, looked up): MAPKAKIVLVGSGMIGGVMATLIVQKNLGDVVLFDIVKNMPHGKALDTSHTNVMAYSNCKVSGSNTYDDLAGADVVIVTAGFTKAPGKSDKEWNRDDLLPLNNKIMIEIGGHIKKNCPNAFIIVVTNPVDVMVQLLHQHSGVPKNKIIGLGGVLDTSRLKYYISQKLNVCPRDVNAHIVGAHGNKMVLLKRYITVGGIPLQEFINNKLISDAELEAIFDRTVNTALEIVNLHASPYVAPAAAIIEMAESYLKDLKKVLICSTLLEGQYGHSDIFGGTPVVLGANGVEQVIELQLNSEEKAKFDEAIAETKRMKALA
Calcium-dependent protein kinase 1 (Plasmodium falciparum (isolate 3D7)), sequence (P62344 whole entry, looked up): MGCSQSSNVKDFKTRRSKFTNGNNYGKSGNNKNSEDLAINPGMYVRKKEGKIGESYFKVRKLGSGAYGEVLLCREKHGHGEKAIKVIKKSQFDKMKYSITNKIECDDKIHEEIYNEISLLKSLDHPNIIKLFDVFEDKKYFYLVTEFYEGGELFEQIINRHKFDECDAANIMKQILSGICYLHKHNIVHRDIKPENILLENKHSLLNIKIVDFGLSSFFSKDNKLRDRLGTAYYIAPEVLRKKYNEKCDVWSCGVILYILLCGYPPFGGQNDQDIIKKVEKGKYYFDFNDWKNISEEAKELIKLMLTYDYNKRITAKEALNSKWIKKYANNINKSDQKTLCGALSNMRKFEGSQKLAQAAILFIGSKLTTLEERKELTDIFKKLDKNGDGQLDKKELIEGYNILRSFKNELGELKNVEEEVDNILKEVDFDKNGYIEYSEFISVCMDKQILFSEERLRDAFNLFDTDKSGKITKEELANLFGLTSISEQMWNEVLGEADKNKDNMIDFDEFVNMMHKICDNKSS
Plasmodium falciparum protein kinase 6 (PK6, PF3D7_1337100), sequence (Q8IDW1 1-305): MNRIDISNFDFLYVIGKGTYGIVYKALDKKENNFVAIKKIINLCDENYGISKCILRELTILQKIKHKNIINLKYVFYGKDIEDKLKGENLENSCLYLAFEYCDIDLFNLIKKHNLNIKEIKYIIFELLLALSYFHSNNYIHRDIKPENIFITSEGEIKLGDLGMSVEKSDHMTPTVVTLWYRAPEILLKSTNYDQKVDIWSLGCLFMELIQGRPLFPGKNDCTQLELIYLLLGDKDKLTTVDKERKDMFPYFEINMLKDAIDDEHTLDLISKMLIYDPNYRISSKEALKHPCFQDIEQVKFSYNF

The term inhibition denotes the drop in the measured response relative to a control, in per cent. Consider `CCOC(C(=O)OCCN(C(C)C)C(C)C)(c1ccccc1)c1ccccc1`, for which the growth inhibition was 4% in experiment [1] and 97% (active) in experiment [4]. The inhibition was 4% in experiment [2] and -2% in experiment [3]. For the same compound, the outcome in experiment [5], in experiment [6], in experiment [7] and in experiment [8] was inactive.

Consider `Cc1nc(-c2ccc(-c3ccc(C(=O)Nc4ccc5c(c4)C4(CCNCC4)CO5)cc3)c(C)c2)no1`, for which the growth inhibition in experiment [1] was 15%; in experiment [4], 90% (active). The inhibition in experiment [2] is 37%; in experiment [3] it was -3%. Further, the outcome in experiment [5], in experiment [6], in experiment [7] and in experiment [8] was inactive.

With `O=C(/C=C/c1ccc(Cl)c(Cl)c1)NCC1CCC(N2CCC(c3c[nH]c4ccccc34)CC2)CC1` (configuration not stated), the growth inhibition in experiment [1] is 95% (active); in experiment [4], 101% (active). For the same compound, the inhibition is 48% in experiment [2] and -1% in experiment [3]. For the same compound, the result in experiment [5], in experiment [6], in experiment [7] and in experiment [8] was inactive.

Take `O=C(NC1CCC(CN2CCC(c3c[nH]c4ccccc34)CC2)CC1)c1cc(-c2ccccc2Cl)oc1C(F)(F)F` (configuration not stated): the growth inhibition in experiment [1] was 7%; in experiment [4], 99% (active). The inhibition in experiment [2] is 24%; in experiment [3], 4%. In addition, the result in experiment [5], in experiment [6], in experiment [7] and in experiment [8] was inactive.

Regarding `Cc1c(C)c2c(c(C)c1O)CC[C@](C)(C(=O)N1CCC(CN3CCC(c4c[nH]c5ccccc45)CC3)CC1)O2`, the figures for the growth inhibition in experiment [1] and in experiment [4] were 98% (active) and 101% (active), respectively. Moreover, the figures for the inhibition in experiment [2] and in experiment [3] were 29% and 2%, respectively. The outcome in experiment [5], in experiment [6], in experiment [7] and in experiment [8] was inactive.

On to `Cc1csc(NC2=NCCN2)n1`, for which the values for the growth inhibition in experiment [1] and in experiment [4] were 1% and 99% (active), respectively. Besides, the results for the inhibition in experiment [2] and in experiment [3] were 10% and 0%, respectively. Further, the outcome in experiment [5], in experiment [6], in experiment [7] and in experiment [8] was inactive.

For `CN(c1cc(NC(=O)c2cccs2)ccn1)C1CCN(Cc2ccccc2)CC1`, the growth inhibition in experiment [1] is 87% (active); in experiment [4], 92% (active). The values for the inhibition in experiment [2] and in experiment [3] were -2% and -1%, respectively. The outcome in experiment [5], in experiment [6], in experiment [7] and in experiment [8] was inactive.

Take `CC[C@H]1CN2CC[C@@H]1C[C@H]2[C@H](O)c1cc(N2CCC(O)(c3ccc(Cl)cc3)CC2)nc2ccc(OC)cc12`: the growth inhibition in experiment [1] was 98% (active); in experiment [4], 101% (active). In addition, the inhibition is 21% in experiment [2] and -8% in experiment [3]. Moreover, the outcome in experiment [5], in experiment [6], in experiment [7] and in experiment [8] was inactive.

In the case of `Cc1[nH]c2ccc(O)cc2c1C1CCN(CC2CCC(NC(=O)/C=C/c3c(Cl)cccc3Cl)CC2)CC1` (configuration not stated), the growth inhibition was 93% (active) in experiment [1] and 103% (active) in experiment [4]. Besides, the inhibition in experiment [2] was 25%; in experiment [3] it was -3%. Moreover, the result in experiment [5], in experiment [6], in experiment [7] and in experiment [8] was inactive.

As to `Cc1[nH]c2cc(Cl)ccc2c1C1=CCN(CCCCC2(C)C(=O)Nc3ccccc32)CC1` (configuration not stated), the results for the growth inhibition in experiment [1] and in experiment [4] were 90% (active) and 94% (active), respectively. Besides, the inhibition in experiment [2] was -3%; in experiment [3], 0%. For the same compound, the result in experiment [5], in experiment [6], in experiment [7] and in experiment [8] was inactive.

`Cc1cc(CN2CCN(CCOC(c3ccccc3)c3ccccc3)CC2)ccc1O`: the growth inhibition in experiment [1] was 96% (active); in experiment [4], 97% (active). The inhibition in experiment [2] is 9%; in experiment [3], -1%. The result in experiment [5], in experiment [6], in experiment [7] and in experiment [8] was inactive.

For `Cc1[nH]c2ccc(O)cc2c1C1CCN(CC2CCN(C(=O)/C=C/c3ccc(Cl)c(Cl)c3)CC2)CC1`, the growth inhibition in experiment [1] and in experiment [4] was 99% (active) throughout. Also, the figures for the inhibition in experiment [2] and in experiment [3] were 23% and -13%, respectively. Further, the outcome in experiment [5], in experiment [6], in experiment [7] and in experiment [8] was inactive.

With `CC1=CC(=O)[C@@H](O)[C@]2(C)[C@H]3[C@@]4(O)OC[C@@]35[C@@H](C[C@@H]12)OC(=O)C[C@H]5[C@@H](C)[C@H]4O`, the growth inhibition in experiment [1] is 98% (active); in experiment [4], 99% (active). In addition, the inhibition was 38% in experiment [2] and 4% in experiment [3]. For the same compound, the result in experiment [5], in experiment [6], in experiment [7] and in experiment [8] was inactive.

Turning to `Cc1cc(C)c(CC(C)NCC(O)c2cccc(C(F)(F)F)c2)c(C)c1` (configuration not stated), the growth inhibition is 99% (active) in experiment [1] and 100% (active) in experiment [4]. Further, the inhibition in experiment [2] was 0%; in experiment [3] it was 5%. The result in experiment [5], in experiment [6], in experiment [7] and in experiment [8] was inactive.

On to `COC(=O)c1ccc(CC(C)NCC(O)c2cccc(Oc3cccc(C(F)(F)F)c3)c2)cc1` (configuration not stated), for which the values for the growth inhibition in experiment [1] and in experiment [4] were 73% (active) and 91% (active), respectively. The inhibition was 19% in experiment [2] and 2% in experiment [3]. For the same compound, the outcome in experiment [5], in experiment [6], in experiment [7] and in experiment [8] was inactive.

For the compound `CC(=O)C1(c2ccccc2)CCN(CCC2(c3ccc(Cl)c(Cl)c3)CN(C(=O)Nc3cc(F)cc(F)c3)CCO2)CC1` (configuration not stated), the growth inhibition in experiment [1] was 20%; in experiment [4], 86% (active). Also, the figures for the inhibition in experiment [2] and in experiment [3] were 2% and -1%, respectively. Also, the result in experiment [5], in experiment [6], in experiment [7] and in experiment [8] was inactive.

For the compound `CC(C)CN1CCC(N(C)c2cc(NC(=O)c3cccc(F)c3)ccn2)CC1`, the growth inhibition in experiment [1] was 10%; in experiment [4] it was 97% (active). Besides, the inhibition was 8% in experiment [2] and -1% in experiment [3]. Besides, the result in experiment [5], in experiment [6], in experiment [7] and in experiment [8] was inactive.

As for `CC(C)CNCc1ccc(-c2cccc(CN(C(=O)Nc3ccccc3)C3CCN(Cc4ccccc4)CC3)c2)cc1`, the results for the growth inhibition in experiment [1] and in experiment [4] were 95% (active) and 101% (active), respectively. Besides, the results for the inhibition in experiment [2] and in experiment [3] were 48% and 4%, respectively. Further, the result in experiment [5], in experiment [6], in experiment [7] and in experiment [8] was inactive.

Take `CC[C@H]1CN2CC[C@@H]1C[C@H]2[C@H](O)c1cc(N2CCC(N3CCCCC3)CC2)nc2ccc(OC)cc12`: the growth inhibition in experiment [1] was 77% (active); in experiment [4] it was 99% (active). The inhibition in experiment [2] was 0%; in experiment [3] it was 3%. For the same compound, the outcome in experiment [5], in experiment [6], in experiment [7] and in experiment [8] was inactive.

The record behind these values is PubChem BioAssay.
